The target of experiment [1] is Progesterone receptor (Homo sapiens) (UniProt P06401). Nature of the experiment: qHTS assay to identify small molecule antagonists of the progesterone receptor (PR) signaling pathway (AID 1346795; active = well fitted inhibition curve with a large enough effect in the signal ratio in the repeat runs, not every such curve was filed as active; the % refers to the signal ratio; also: potency is read from the fitted curve at half-maximal effect). The method in brief: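 Inhibition of R5020-induced (1 nM final) beta-lactamase reporter signal in PR-UAS-bla HEK293T cells was scored by FRET fluorescence after overnight (16 hr) compound treatment.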
Progesterone receptor (Homo sapiens), sequence (P06401 whole entry, looked up): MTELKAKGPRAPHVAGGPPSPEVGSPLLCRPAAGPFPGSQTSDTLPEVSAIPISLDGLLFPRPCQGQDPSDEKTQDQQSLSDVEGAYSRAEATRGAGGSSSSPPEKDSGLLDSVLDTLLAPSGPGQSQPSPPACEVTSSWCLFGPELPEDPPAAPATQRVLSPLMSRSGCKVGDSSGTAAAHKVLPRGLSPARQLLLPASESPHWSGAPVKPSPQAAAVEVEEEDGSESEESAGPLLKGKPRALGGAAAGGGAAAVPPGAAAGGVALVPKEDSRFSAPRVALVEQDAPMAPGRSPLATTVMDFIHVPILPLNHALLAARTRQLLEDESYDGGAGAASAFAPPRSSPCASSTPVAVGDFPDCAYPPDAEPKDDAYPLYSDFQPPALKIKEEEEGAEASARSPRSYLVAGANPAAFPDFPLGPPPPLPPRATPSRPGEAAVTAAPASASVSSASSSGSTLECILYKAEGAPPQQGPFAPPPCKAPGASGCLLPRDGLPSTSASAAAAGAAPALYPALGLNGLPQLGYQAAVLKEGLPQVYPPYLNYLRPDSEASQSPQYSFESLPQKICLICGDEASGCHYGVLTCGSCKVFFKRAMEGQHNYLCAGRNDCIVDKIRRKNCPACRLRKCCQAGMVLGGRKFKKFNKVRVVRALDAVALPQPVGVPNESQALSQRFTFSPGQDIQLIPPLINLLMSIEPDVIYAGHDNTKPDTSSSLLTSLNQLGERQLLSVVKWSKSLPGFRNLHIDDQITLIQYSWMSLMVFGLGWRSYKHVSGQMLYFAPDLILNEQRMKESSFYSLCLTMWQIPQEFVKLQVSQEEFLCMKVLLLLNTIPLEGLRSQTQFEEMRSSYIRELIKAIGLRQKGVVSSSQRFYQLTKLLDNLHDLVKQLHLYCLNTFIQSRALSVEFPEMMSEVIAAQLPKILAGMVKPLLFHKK
(In qHTS, concentration-response curves come from the screen itself.)

The nature of experiment [2]: qHTS assay to identify small molecule antagonists of the progesterone receptor (PR) signaling pathway - cell viability counter screen (AID 1346798). Also: nearly all actives have a fitted effect of over 50% in size. Also: potency is read from the fitted curve at half-maximal effect. As to activity change, negative = cytotoxicity: series mostly up to about 92 µM. The method in brief: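 ATP content as viability readout: CellTiter-Glo luminescence, 30 min room temperature, in PR-UAS-bla HEK293T cells after 16 hr compound/R5020 treatment at 37C and 5% CO2.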
Experiment [3] is described as follows: qHTS assay to identify small molecule agonists of the progesterone receptor (PR) signaling pathway - cell viability counter screen (AID 1346799; calls by dose curve; also: nearly all actives have a fitted effect of over 45% in size; also: potency is read from the fitted curve at half-maximal effect). The method in brief:
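Cytotoxicity in PR-bla HEK293T cells: 16 h compound, 37C; CellTiter-Glo added post-FRET read; luminescence after 30 min RT.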

Experiment [4] is described as follows: qHTS assay to identify small molecule antagonists of the TGF-beta/Smad signaling pathway - cell viability counter screen (AID 1346824). Also: nearly all actives have a fitted effect of over 50% in size. Also: potency is read from the fitted curve at half-maximal effect. The method in brief:
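SBE-bla HEK 293T cells, incubated overnight, then compound plus 0.25 ng/mL TGF-beta1 (stock added) for 5 hr at 37 C. Viability was read in the same wells by CellTiter-Glo luminescence after 30 min at room temperature.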

A short description of experiment [5]: qHTS assay to identify small molecule agonists of the TGF-beta/Smad signaling pathway - cell viability counter screen (AID 1346829). Also: nearly all actives have a fitted effect of over 45% in size. Also: potency is read from the fitted curve at half-maximal effect. As to activity change, negative = cytotoxicity: top concentration of the series differs between compounds. In short, it runs like this:
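HEK 293T SBE-bla line, 5 hr compound exposure at 37 C, multiplexed CellTiter-Glo viability read by luminescence.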

Experiment [6] can be described thus: qHTS assay to identify small molecule agonists of the TGF-beta/Smad signaling pathway (AID 1346859; active = well fitted activation curve with a large enough effect in the signal ratio in the repeat runs, not every such curve was filed as active; the % refers to the signal ratio; also: series mostly up to about 77 µM). In short, it runs like this:
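Stable Smad binding element-beta-lactamase HEK 293T cells; 5 hr compound exposure at 37 C under 5% CO2; 2 hr room-temperature substrate step; fluorescence excited at 405 nm, collected at 460 nm and 530 nm.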

The target of experiment [7] is Thyrotropin-releasing hormone receptor (Homo sapiens) (UniProt P34981). Nature of the experiment: qHTS assay to identify small molecule agonists of the thyrotropin-releasing hormone receptor (TRHR) signaling pathway (AID 1346891; calls by dose curve; also: potency is read from the fitted curve at half-maximal effect;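 as to activation: HEK293 cells expressing TRHR with calcium dye readout; series mostly up to about 58 µM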). The method in brief:
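In 1536-format, 1500 TRHR-Hek293 cells per well grew 18 h, took up calcium dye for 2 h at 37 °C, received compound, and were read kinetically; 15-point titrations, triplicates.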

Experiment [8] can be described thus: Human pregnane X receptor (PXR) small molecule agonists, qHTS cell viability counter screen (AID 1346977). Also: nearly all actives have a fitted effect of over 50% in size. Also: potency is read from the fitted curve at half-maximal effect. The method in brief:
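Readout is CellTiter-Fluor fluorescence from PXR-Luc HepG2 cells. Plated cells rested 5hr, then were treated with compounds for 24hr at 37C and 5% CO2, with reagent present during the last hour.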

Experiment [9] in a line: Caspase-3/7 induction in HepG2 cells by small molecules, qHTS assay (AID 1346978). Also: nearly all actives have a fitted effect of over 15% in size. Also: potency is read from the fitted curve at half-maximal effect. The method in brief:
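Wild-type HepG2 cells, 2,000/well, settled 5 hr at 37 C and 5% CO2, then compound-treated for 17 hr; caspase-3/7 activity read by luminescent Caspase-Glo 3/7 after 30 min at room temperature.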

Experiment [10] deals with Thyrotropin-releasing hormone receptor (Homo sapiens) (UniProt P34981). Nature of the experiment: qHTS assay to identify small molecule antagonists of the thyrotropin-releasing hormone receptor (TRHR) signaling pathway (AID 1346877; active = well fitted inhibition curve with a large enough effect in the repeat runs, not every such curve was filed as active; also: potency is read from the fitted curve at half-maximal effect; as to activity, negative = inhibition: series mostly up to about 51 µM). The method in brief: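 Screening used HEK293 cells engineered with TRHR, with a brief 5 min room-temperature compound exposure preceding addition of TRH to 1 nM. The read-out was kinetic calcium-dye fluorescence, concentration-response from 15 doses in triplicate.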
Thyrotropin-releasing hormone receptor (Homo sapiens), sequence (P34981 whole entry, looked up): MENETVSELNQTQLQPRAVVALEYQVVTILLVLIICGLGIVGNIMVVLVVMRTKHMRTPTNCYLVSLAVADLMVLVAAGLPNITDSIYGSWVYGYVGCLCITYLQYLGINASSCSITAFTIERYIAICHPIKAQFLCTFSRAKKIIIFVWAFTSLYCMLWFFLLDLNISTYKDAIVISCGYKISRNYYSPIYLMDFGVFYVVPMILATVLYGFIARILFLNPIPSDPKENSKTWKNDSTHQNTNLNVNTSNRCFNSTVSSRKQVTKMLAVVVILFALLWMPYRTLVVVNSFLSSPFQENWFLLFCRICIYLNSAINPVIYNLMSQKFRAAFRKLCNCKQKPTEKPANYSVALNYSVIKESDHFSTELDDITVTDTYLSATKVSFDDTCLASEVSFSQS

Here are results for 27 molecules from PubChem BioAssay (Tox21).

Each structure is given as a SMILES string. Values joined by “and” are separate entries in the source; they are usually repeats but may differ in a detail not shown here. Identical values can stand only once. Unmarked numbers belong to inactive results. Results filed as inconclusive are left out. Active and inactive are the calls of the source. Unless noted, calls follow the shape of the dose curve; as a rule, active = well fitted curve in the direction sought with a large enough effect in the repeat runs; inconclusive = weak or mixed curves; inactive = no such curve, though single readings can be large; an effect the other way counts as inactive or inconclusive.
% is scaled to controls: 0 for no effect and ±100 for the full control effect.

`CCCCCCCOC(=O)c1ccccc1C(=O)OCCCCCCC`: the Potency entry in experiment [1], in experiment [2], in experiment [3], in experiment [4], in [5] and in [6] was “inactive” in each case. The Potency entry in experiment [7], in [8] and in experiment [9] was “inactive” each time.
In the case of `CC(C)=CC1CC(C)CCO1` (stereo not given), the Potency result in experiment [1], in [2], in [3], in [4], in experiment [5] and in [6] was “inactive” each time. Moreover, the Potency result in [10], in [7], in experiment [8] and in experiment [9] was “inactive” in each case.
Regarding `Cc1cccc(N(C)C)c1`, the Potency result in experiment [1], in experiment [2], in experiment [3], in experiment [4], in [5] and in [6] was “inactive” each time. Further, the Potency result in experiment [8] and in [9] was “inactive” throughout.
On to `CCCCN(CCCC)CCC(O)c1cc2c(Cl)cc(Cl)cc2c2cc(C(F)(F)F)ccc12` (stereo not given), for which the Potency result in experiment [1], in [2], in [3], in experiment [4], in [5] and in [6] was “inactive” throughout. Further, in [9], the Potency entry is “inactive”. Further, the Potency in experiment [8] was 26.6 µM (active).
As to `C=CC(=C)CC/C=C(\C)CCC=C(C)C`, the activity change, negative = inhibition in [1] is -8.93% [at 18.9 µM]. Besides, the activity change, negative = cytotoxicity in experiment [2] is -3.03% [at 18.9 µM]; in experiment [3], 7.16% [at 19 µM]; in experiment [5], 1.59% [at 15.8 µM]; in [8], 6.03% [at 19 µM]. Further, in experiment [4], the viability change, negative = cytotoxic was 6.24% [at 15.8 µM]. For the same molecule, the activation in experiment [6] is -1.49% [at 15.8 µM]; in experiment [7], 0.335% [at 11.8 µM]. Also, the caspase activation in experiment [9] is 0.847% [at 19 µM].
In the case of `COc1ccccc1C=O`, the Potency result in [1], in [2], in experiment [3], in experiment [4], in experiment [5] and in experiment [6] was “inactive” throughout. Further, the Potency entry in [8] and in experiment [9] was “inactive” in each case.
With `CCN(CC)CCSC(=O)C(c1ccccc1)c1ccccc1`, the Potency result in experiment [1], in experiment [2], in experiment [3], in experiment [4], in [5] and in experiment [6] was “inactive” each time. Also, the Potency result in [10], in experiment [7] and in [9] was “inactive” in each case.
`CCCCCCCCC(C)=O`: the Potency entry in experiment [1], in experiment [2], in experiment [3], in experiment [4], in experiment [5] and in [6] was “inactive” each time. Moreover, the Potency entry in [10], in experiment [7] and in [9] was “inactive” throughout.
With `CCCN(CCc1cccs1)[C@H]1CCc2c(O)cccc2C1`, the Potency in experiment [1] is 29.8 µM (active). The Potency result in experiment [2], in experiment [3], in experiment [4], in [5], in experiment [6] and in experiment [10] was “inactive” in each case. Also, the Potency entry in [7] and in experiment [9] was “inactive” each time.
For the molecule `CCC(C)c1ccccc1` (stereo not given), the Potency result in experiment [1], in experiment [2], in [3], in [4], in experiment [5] and in experiment [6] was “inactive” throughout. For the same molecule, the Potency entry in [10], in experiment [7] and in experiment [9] was “inactive” throughout.
With `O=CC1CC1`, the Potency entry in [1], in experiment [2], in experiment [3], in [4], in experiment [5] and in experiment [6] was “inactive” throughout. In addition, the Potency result in experiment [7] and in experiment [9] was “inactive” each time.
In the case of `CC1CNCC(C)O1` (stereo not given), the Potency entry in experiment [1], in experiment [2], in experiment [3], in experiment [4], in experiment [5] and in [6] was “inactive” in each case. The Potency entry in experiment [8] and in experiment [9] was “inactive” throughout.
Consider `CC(C)C(=O)OCc1ccccc1`, for which the Potency entry in [1], in experiment [2], in experiment [3], in experiment [4], in experiment [5] and in [6] was “inactive” each time. The Potency result in experiment [8] and in experiment [9] was “inactive” throughout.
Regarding `CCCCOc1ccc(C(=O)CCN2CCCCC2)cc1`, the Potency result in [1], in experiment [2], in [3], in [4], in experiment [5] and in experiment [6] was “inactive” in each case. In addition, the Potency entry in experiment [10], in [7] and in experiment [9] was “inactive” each time.
In the case of `Clc1cc(Cl)c(-c2c(Cl)c(Cl)cc(Cl)c2Cl)cc1Cl`, the Potency result in experiment [1], in [2], in experiment [3], in [4], in [5] and in experiment [6] was “inactive” in each case. Further, the Potency entry in experiment [8] was “inactive”.
On to `CCOCN(C(=O)CS(=O)(=O)O)c1c(C)cccc1CC`, for which the Potency entry in experiment [1], in [2], in [3], in experiment [4], in experiment [5] and in [6] was “inactive” in each case. Besides, the Potency entry in experiment [10], in [7] and in experiment [9] was “inactive” each time.
Consider `O=C1OC(=O)c2ccc3c4c(ccc1c24)C(=O)OC3=O`, for which the Potency entry in experiment [1], in [2], in [3], in experiment [4], in [5] and in experiment [6] was “inactive” in each case. Besides, the Potency entry in experiment [7], in experiment [8] and in experiment [9] was “inactive” throughout.
With `CC(C)c1ccccc1N`, the Potency entry in experiment [1], in experiment [2], in [3], in experiment [4], in [5] and in experiment [6] was “inactive” in each case. Also, the Potency result in [7], in [8] and in [9] was “inactive” throughout.
For the molecule `Cc1c(C)n(Cc2ccccc2)c2ccc(C(=O)OCCN(C)C)cc12`, the Potency is 26.6 µM (active) in experiment [1] and 21.1 µM (active) in experiment [8]. Besides, the Potency entry in experiment [2], in experiment [3], in experiment [4], in experiment [5], in experiment [6] and in experiment [7] was “inactive” throughout.
As to `CC1(C)C(=O)N(CO)C(=O)N1CO`, the Potency result in [1], in [2], in experiment [3], in [4], in experiment [5] and in experiment [6] was “inactive” each time. In addition, the Potency entry in experiment [10], in [7] and in [9] was “inactive” throughout.
As for `Clc1cccnc1`, the Potency entry in experiment [1], in [2], in experiment [3], in experiment [4], in experiment [5] and in [6] was “inactive” throughout. Further, the Potency entry in experiment [10], in [7] and in experiment [9] was “inactive” each time.
As for `CCC(=O)CC(C)CC` (stereo not given), the activity change, negative = inhibition in experiment [1] is 2.97% [at 0.348 µM]. The activity change, negative = cytotoxicity in experiment [2] was -3.42% [at 0.348 µM]; in [3], 1.66% [at 0.349 µM]; in experiment [5], 3.15% [at 0.29 µM]; in [8] it was 0.0659% [at 0.349 µM]. The viability change, negative = cytotoxic in [4] was 13.2% [at 0.29 µM]. Besides, the activation in experiment [6] is -0.839% [at 0.29 µM]. The caspase activation in experiment [9] is 1.2% [at 0.349 µM].
Turning to `CCCCC(CC)COC(=O)c1ccc(O)cc1` (stereo not given), in experiment [1], the Potency is 30.5 µM (active) and 27.3 µM (active). The Potency result in experiment [2], in experiment [3], in experiment [5], in experiment [7] and in experiment [9] was “inactive” throughout.
For the molecule `CC1=CP(=O)(c2ccccc2)CC1` (stereo not given), the Potency entry in experiment [1], in [2], in experiment [3], in [4], in experiment [5] and in experiment [7] was “inactive” each time. Moreover, the Potency result in experiment [8] and in [9] was “inactive” in each case.
For `CCN=c1cc2oc3cc(NCC)c(C)cc3c(-c3ccccc3C(=O)OCC)c-2cc1C`, the Potency was 48.4 µM (active) and 54.5 µM (active) in [1]; 61.1 µM (active) in [2]; 48.4 µM (active) in experiment [3]; 48.8 µM (active) and 49 µM (active) in experiment [4]; 48.8 µM (active) and 49 µM (active) in [5]; 8.47 µM (active) and 10.7 µM (active) in experiment [10]. Further, the Potency in [7] was 6.89 µM (active) and 5.49 µM (active); in experiment [8], 2.51 µM (active) and 1.54 µM (active); in experiment [9] it was 27.3 µM (active).
On to `O=S(=O)(O)c1cc(S(=O)(=O)O)c2ccc3c(S(=O)(=O)O)cc(S(=O)(=O)O)c4ccc1c2c43`, for which the activity change, negative = inhibition in experiment [1] was 5.54% [at 18.9 µM]. Further, the activity change, negative = cytotoxicity in experiment [2] was -15.6% [at 18.9 µM]; in [3] it was -11.2% [at 19 µM]; in experiment [5] it was 10.3% [at 15.8 µM]; in experiment [8] it was 3.17% [at 19 µM]. In addition, the results for the activation in experiment [6] and in [7] were 1.38% [at 15.8 µM] and -0.321% [at 11.8 µM], respectively. Moreover, in experiment [10], the activity, negative = inhibition was -5.39% [at 10.5 µM]. The caspase activation in experiment [9] is 0.784% [at 19 µM].
As for `CCCCCCCC(=O)OCC`, the Potency result in [1], in experiment [2], in experiment [3], in experiment [4], in experiment [5] and in experiment [10] was “inactive” each time. Besides, the Potency entry in [7], in experiment [8] and in experiment [9] was “inactive” in each case.
